# The supplement of paper PMC8728848
# This is one part of a sample in which the strongest signals are shown more often than they occur.
# B1: Gal 10 (Homo sapiens), Q05315 (protein)
# chain: MSLLPVPYTEAASLSTGSTVTIKGRPLVCFLNEPYLQVDFHTEMKEESDIVFHFQVCFGRRVVMNSREYGAWKQQVESKNMPFQDGQEFELSISVLPDKYQVMVNGQSSYTFDHRIKPEAVKMVQVWRDISLTKFNVSYLKR
# What was measured:
# Experiment in all cases: glycan array binding signal (z-score within array); higher = stronger binding
# Settings in all cases: glycan notation: IUPAC condensed, linker removed
# [1] = target: Fuc(a1-2)Gal(b1-3)[Fuc(a1-4)]GlcNAc(b1-2)Man(a1-3)[Fuc(a1-2)Gal(b1-3)[Fuc(a1-4)]GlcNAc(b1-2)Man(a1-3)]Man(b1-4)GlcNAc(b1-4)GlcNAc
# Summary of the method: (§1)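 Negative Z-scores can be read as non-binding. The Z-score is calculated within each array and then averaged across arrays of one protein sequence at different concentrations or buffers and across linkers. Arrays, 3228 in all, were curated from the Consortium for Functional Glycomics database and kept only where the protein sequence was available.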
# [2] = target: Fuc(a1-2)Gal(b1-3)[Fuc(a1-4)]GlcNAc(b1-2)Man(a1-6)[Fuc(a1-2)Gal(b1-3)[Fuc(a1-4)]GlcNAc(b1-2)Man(a1-3)]Man(b1-4)GlcNAc(b1-4)[Fuc(a1-6)]GlcNAc
# Summary of the method: as §1
# [3] = target: Fuc(a1-2)Gal(b1-4)GlcNAc(b1-3)Gal(b1-4)GlcNAc(b1-3)Gal(b1-4)GlcNAc
# Summary of the method: as §1
# [4] = target: Fuc(a1-2)Gal(b1-4)[Fuc(a1-3)]GlcNAc(b1-2)Man(a1-3)[Fuc(a1-2)Gal(b1-4)[Fuc(a1-3)]GlcNAc(b1-2)Man(a1-6)]Man(b1-4)GlcNAc(b1-4)[Fuc(a1-6)]GlcNAc
# Summary of the method: as §1
# [5] = target: Fuc(a1-2)Gal(b1-4)[Fuc(a1-3)]GlcNAc(b1-3)Gal(b1-4)[Fuc(a1-3)]GlcNAc
# Summary of the method: as §1
# [6] = target: Fuc(a1-2)Gal(b1-4)[Fuc(a1-3)]GlcNAc(b1-3)GalNAc
# Summary of the method: as §1
# [7] = target: Fuc(a1-2)Gal6S(b1-3)GlcNAc6S
# Summary of the method: as §1
# [8] = target: Fuc(a1-2)[Gal(a1-3)]Gal(b1-4)GlcNAc(b1-3)GalNAc
# Summary of the method: as §1
# [9] = target: Fuc(a1-2)[Gal(a1-3)]Gal(b1-4)GlcNAc(b1-6)GalNAc
# Summary of the method: as §1
# [10] = target: Fuc(a1-2)[GalNAc(a1-3)]Gal(b1-3)GlcNAc(b1-3)GalNAc
# Summary of the method: as §1
# [11] = target: Fuc(a1-2)[GalNAc(a1-3)]Gal(b1-4)GlcNAc(b1-3)Gal(b1-4)GlcNAc
# Summary of the method: as §1
# [12] = target: Fuc(a1-2)[GalNAc(a1-3)]Gal(b1-4)GlcNAc(b1-3)[Fuc(a1-2)[GalNAc(a1-3)]Gal(b1-4)GlcNAc(b1-6)]GalNAc
# Summary of the method: as §1
# Fuc(b1-3)GlcNAc = target: Fuc(b1-3)GlcNAc
# Summary of the method: as §1
# Gal(a1-3)Gal(b1-3)GlcNAc = target: Gal(a1-3)Gal(b1-3)GlcNAc
# Summary of the method: as §1
# [13] = target: Gal(a1-3)Gal(b1-3)[Fuc(a1-4)]GlcNAc(b1-2)Man(a1-3)[Gal(a1-3)Gal(b1-3)[Fuc(a1-4)]GlcNAc(b1-2)Man(a1-6)]Man(b1-4)GlcNAc(b1-4)GlcNAc
# Summary of the method: as §1
# Gal(a1-3)Gal(b1-4)GlcNAc = target: Gal(a1-3)Gal(b1-4)GlcNAc
# Summary of the method: as §1
# [14] = target: Gal(a1-4)Gal(b1-4)GlcNAc(b1-3)Gal(b1-4)Glc
# Summary of the method: as §1
# [15] = target: Gal(b1-3)Gal(b1-4)GlcNAc(b1-2)Man(a1-3)[Gal(b1-3)Gal(b1-4)GlcNAc(b1-2)Man(a1-6)]Man(b1-4)GlcNAc(b1-4)GlcNAc
# Summary of the method: as §1
# Gal(b1-3)GalNAc = target: Gal(b1-3)GalNAc
# Summary of the method: as §1
# [16] = target: Gal(b1-3)GalNAc(b1-3)Gal(a1-4)Gal(b1-4)Glc
# Summary of the method: as §1
# Gal(b1-4)Glc6S = target: Gal(b1-4)Glc6S
# Summary of the method: as §1
# [17] = target: Gal(b1-4)GlcNAc(b1-2)[Gal(b1-4)GlcNAc(b1-4)]Man(a1-3)[GlcNAc(b1-4)][Gal(b1-4)GlcNAc(b1-2)Man(a1-6)]Man(b1-4)GlcNAc(b1-4)GlcNAc
# Summary of the method: as §1
# [18] = target: Gal(b1-4)GlcNAc(b1-3)Gal(b1-4)GlcNAc(b1-2)[Gal(b1-4)GlcNAc(b1-3)Gal(b1-4)GlcNAc(b1-6)]Man(a1-6)[Gal(b1-4)GlcNAc(b1-3)Gal(b1-4)GlcNAc(b1-2)Man(a1-3)]Man(b1-4)GlcNAc(b1-4)[Fuc(a1-6)]GlcNAc
# Summary of the method: as §1
# [19] = target: Gal(b1-4)GlcNAc(b1-3)Gal(b1-4)GlcNAc(b1-3)Gal(b1-4)GlcNAc(b1-2)[Gal(b1-4)GlcNAc(b1-3)Gal(b1-4)GlcNAc(b1-3)Gal(b1-4)GlcNAc(b1-6)]Man(a1-6)[Gal(b1-4)GlcNAc(b1-3)Gal(b1-4)GlcNAc(b1-3)Gal(b1-4)GlcNAc(b1-2)Man(a1-3)]Man(b1-4)GlcNAc(b1-4)[Fuc(a1-6)]GlcNAc
# Summary of the method: as §1
# [20] = target: Gal(b1-4)GlcNAc(b1-3)Gal(b1-4)GlcNAc(b1-3)Gal(b1-4)GlcNAc(b1-3)Gal(b1-4)GlcNAc(b1-3)Gal(b1-4)GlcNAc(b1-2)Man(a1-3)[Gal(b1-4)GlcNAc(b1-3)Gal(b1-4)GlcNAc(b1-3)Gal(b1-4)GlcNAc(b1-3)Gal(b1-4)GlcNAc(b1-3)Gal(b1-4)GlcNAc(b1-2)Man(a1-6)]Man(b1-4)GlcNAc(b1-4)GlcNAc
# Summary of the method: as §1
# [21] = target: Gal(b1-4)GlcNAc(b1-3)Gal(b1-4)GlcNAc(b1-6)[Gal(b1-3)]GalNAc
# Summary of the method: as §1
# Gal3S(b1-3)GalNAc = target: Gal3S(b1-3)GalNAc
# Summary of the method: as §1
# Gal3S(b1-4)Glc6S = target: Gal3S(b1-4)Glc6S
# Summary of the method: as §1
# [22] = target: Gal3S(b1-4)[Fuc(a1-3)]GlcNAc
# Summary of the method: as §1
# Gal4S(b1-4)GlcNAc = target: Gal4S(b1-4)GlcNAc
# Summary of the method: as §1
binder,measurement,setting,value
B1,glycan array binding signal (z-score),[1],0.078
same,glycan array binding signal (z-score),[2],0.81
same,glycan array binding signal (z-score),[3],-0.692
same,glycan array binding signal (z-score),[4],-0.642
same,glycan array binding signal (z-score),[5],-1.35
same,glycan array binding signal (z-score),[6],2.13
same,glycan array binding signal (z-score),[7],0.571
same,glycan array binding signal (z-score),[8],-0.339
same,glycan array binding signal (z-score),[9],1.28
same,glycan array binding signal (z-score),[10],0.64
same,glycan array binding signal (z-score),[11],-0.116
same,glycan array binding signal (z-score),[12],3.88
same,glycan array binding signal (z-score),Fuc(b1-3)GlcNAc,0.585
same,glycan array binding signal (z-score),Gal(a1-3)Gal(b1-3)GlcNAc,-0.317
same,glycan array binding signal (z-score),[13],0.703
same,glycan array binding signal (z-score),Gal(a1-3)Gal(b1-4)GlcNAc,0.105
same,glycan array binding signal (z-score),[14],-0.109
same,glycan array binding signal (z-score),[15],-0.754
same,glycan array binding signal (z-score),Gal(b1-3)GalNAc,0.117
same,glycan array binding signal (z-score),[16],-0.196
same,glycan array binding signal (z-score),Gal(b1-4)Glc6S,-0.347
same,glycan array binding signal (z-score),[17],-0.708
same,glycan array binding signal (z-score),[18],2.23
same,glycan array binding signal (z-score),[19],5.64
same,glycan array binding signal (z-score),[20],3.23
same,glycan array binding signal (z-score),[21],3.3
same,glycan array binding signal (z-score),Gal3S(b1-3)GalNAc,-0.157
same,glycan array binding signal (z-score),Gal3S(b1-4)Glc6S,0.08
same,glycan array binding signal (z-score),[22],-0.495
same,glycan array binding signal (z-score),Gal4S(b1-4)GlcNAc,-0.269
